Test results taken from PubChem BioAssay AID686979 (National Center for Advancing Translational Sciences (NCATS), 2013).
Hit rate of the full screen: of about 420,000 compounds, about 50,000 (12%) were called active. About 26% were inconclusive and are not listed. Calls come from the whole dose curve; as a rule, active = well fitted inhibition curve with a large enough effect; inconclusive = small, poorly fitted or top-dose-only effect; inactive = flat fitted curve, though single readings scatter. What follows is part of a selection rich in actives, with near analogues and random picks from the rest. Where a call stands in place of a potency, no number is given.

Assay: qHTS for Inhibitors of human tyrosyl-DNA phosphodiesterase 1 (TDP1): qHTS in cells in presence of CPT; note: nearly all actives have a fitted effect of over 55% in size
Conditions: chicken DT40 Tdp1-/-;hTDP1 cells + 20 nM CPT, ATP luminescence, 48 h; series mostly up to 46.2 µM
In short: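 Cell growth measured by CellTiter-Glo luminescence after a minimum 48 h, 37 C compound exposure with 20 nM CPT in Tdp1-knockout DT40 cells stably expressing hTDP1, seeded 400/well; qHTS titration format.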
Potency is the fitted concentration of half-maximal effect.

Row | Compound | Potency
1 | COc1cc(OC)cc(C(=O)Nc2ccc3nc(Nc4cccc(C(F)(F)F)c4)cc(C)c3c2)c1 | 9.2 µM (active)
2 | O=C(COC(=O)/C=C/c1cn(-c2ccccc2)nc1-c1cccnc1)Nc1ccc(Cl)cc1Cl | 9.2 µM (active)
3 | O=[N+]([O-])c1ccc(N2CCN(c3ccc(O)cc3)CC2)c(Cl)c1 | inactive
4 | CC12CCC(C(=O)N(c3cccc(Cl)c3)C1=O)C2(C)C (stereo unspecified) | inactive
5 | COc1ccccc1C(=O)CSc1cccc[n+]1[O-] | inactive
6 | CC(C)(C)C(=O)/C(C#N)=C/c1ccc(O)cc1 | inactive
7 | CC1CN(C(=S)Nc2ccc(Br)cc2Cl)CC(C)O1 (stereo unspecified) | inactive
8 | O=C(CCc1cn(Cc2ccc(F)cc2)c2ccccc12)NC1CCCCC1 | inactive
9 | Cc1ccc(NC(=O)CN2CCc3ccccc3C2)cc1 | inactive
10 | Cc1cccc(NC(=O)C2CCN(S(=O)(=O)c3c(C)noc3/C=C/c3ccco3)CC2)c1 | 16.4 µM (active)
11 | CCCCN(CC)CCCNC(=O)c1nn(C)c2c1CS(=O)(=O)c1ccccc1-2 | inactive
12 | CC(=O)c1ccc(OCC(=O)N(C)C2CCS(=O)(=O)C2)cc1 (stereo unspecified) | inactive
13 | COc1ccc(CCNC(=O)C2CCCN(S(=O)(=O)c3ccc(OC)cc3)C2)cc1 (stereo unspecified) | inactive
14 | CC1CCCN(C(=O)CN2C(=O)c3ccccc3S2(=O)=O)C1 (stereo unspecified) | inactive
15 | S=C(NCc1ccc(Cl)cc1)NC1CCCCC1 | inactive
16 | O=C1C=C(c2cccc(Cl)c2)C[C@@H](c2ccc(F)cc2)C1 | inactive
17 | Cc1noc(C)c1NC(=O)Nc1ccc2c(c1)C(=O)N([C@H](C)CO)C[C@H](C)[C@@H](CN(C)S(=O)(=O)c1cn(C)cn1)O2 | inactive
18 | COc1ccc(OCCCn2cccc2/C=C2/C(=N)N3OC(C)=CC3=NC2=O)cc1 | 18.4 µM (active)
19 | CCOC(=O)C[C@H]1c2ccc(C(F)(F)F)cc2S(=O)(=O)N1c1ccccc1 | inactive
20 | CC(C)(C(=O)N1CCC1(C)C(=O)NS(=O)(=O)c1ccc(Br)cc1)c1ccccc1 (stereo unspecified) | inactive
21 | CC(C)c1ccc(NC(=O)C2CCCN(S(=O)(=O)c3cccnc3)C2)cc1 (stereo unspecified) | 16.4 µM (active)
22 | CCc1nccn1S(=O)(=O)c1cc(Br)ccc1Br | inactive
23 | O=C(NCCCN1CCOCC1)c1ccccc1NS(=O)(=O)c1ccc(Br)cc1 | inactive
24 | CCOC(=O)N1CCN(c2c(NCCCN3CCCC(C)C3)c(=O)c2=O)CC1 (stereo unspecified) | inactive
25 | Cc1cc2nc(C(F)(F)F)cc(-c3cccs3)n2n1 | inactive
26 | CC(C)n1c(=O)[nH]c2cc(C(=O)Nc3ccccc3)ccc21 | inactive
